Screening results deposited in PubChem by University of Kansas High Throughput Screening Laboratory.
Pf apPOL block: Pf-apPOL DNA polymerase inhibition; Recombinant Pf-apPOL, molecular beacon fluorescence, 1.5 h; inhibition, % at 10 µM; hit rate 0.25% among 210,000; AID 1794808
mHTT CaM bind: inhibitors of human mutant huntingtin-calmodulin interaction; hit rate 3.6% among 190,000; inhibition, % at 15 µM; AlphaScreen His-mHTT/GST-CaM binding, luminescence; P42858
Of the large screens only hits and unclear results are named; the others gave an inactive call. Shown are actives, neighbours in structure and some others; about 3.5% of the full set was active somewhere. Rule as the data show it: active = inhibition above about 50%; inactive = the rest.

COCCNC(=O)Cn1nc(-c2ccc(Cl)cc2)c2ccccc2c1=O	Pf apPOL block 76
Cc1ccc(-c2c(C#N)c(SCC(=O)c3ccc(O)c(O)c3)nc3c2CCCC3)o1	mHTT CaM bind 69
COc1ccc(N2CCN(c3ncc4c(n3)CCN(Cc3ccccc3OC)C4)CC2)cc1	mHTT CaM bind 53
Cc1ccc2c(c1)C(=O)NC1(CCN(C(=O)Nc3ccc(C)c(C)c3)CC1)N2C	none
COC(=O)Nc1ccc(SC(F)F)cc1	none
CCOC(=O)CC(NC(=O)c1cc2cc(Br)cc(OC)c2oc1=O)c1cccc([N+](=O)[O-])c1 (stereo not drawn)	none
Cc1ccc(NC(=O)CSc2cc(N3CCCCC3)ncn2)cc1Cl	none
O=C1S/C(=C\c2ccc3c(c2)OCO3)C(=O)N1Cc1ccc(F)cc1	none
CN(C)CC(O)Cn1c2ccc(Cl)cc2c2cc(Cl)ccc21 (stereo not drawn)	mHTT CaM bind 60.1
O=C(c1csc(CN2CCN(c3ccccc3)CC2)n1)N1CCOCC1	none
COc1cccc(C2CC(c3ccc(I)cc3)Nc3ncnn32)c1OC (stereo not drawn)	none
Cc1ccccc1NC(=S)N1CCCCC1C (stereo not drawn)	none (no result: mHTT CaM bind)
CCN1CCn2cc(C(=O)NCc3ccc(F)cc3)nc2C1	none
COc1cccc(CNC(=O)C2(C)CCCN(S(=O)(=O)c3ccc(F)cc3F)C2)c1 (stereo not drawn)	none
CCN(CC)c1ccc(N=Cc2c[nH]c3ccccc23)cc1	mHTT CaM bind 83
COc1ccc(C2/C=C\CN(C(=O)C3CCCC3)CC(=O)N2Cc2ccc(F)cc2)cc1 (stereo not drawn)	mHTT CaM bind 63
Cn1ccc2c(cc(C(=O)N3CCC(Cc4ccccc4)CC3)n2C)c1=O	none
O=C(NCc1n[nH]c(=O)c2ccccc12)c1cccc2ccccc12	none
CCOc1cc(C(=O)Nc2cccc(N3CCCC3=O)c2)cc(OCC)c1OCC	none
O=[N+]([O-])c1ccc(N2CCCC2)cc1Sc1cccc2cccnc12	mHTT CaM bind 101.0
CC(C)(C)C1CCc2c(sc3c2C(=O)NC(c2ccccc2)N3)C1 (stereo not drawn)	none
CC(C)NC(=O)N1CCC(c2nc(CCNC(=O)C(C)C)cs2)CC1	none
O=C1c2ccccc2NC(c2ccc(Cl)cc2Cl)N1O (stereo not drawn)	none
CCCCOc1ccc(N2CC(C(=O)Nc3ncccc3C)CC2=O)cc1 (stereo not drawn)	none
CCOC(=O)ON1C(=O)c2ccccc2N2COc3ccccc3C12 (stereo not drawn)	mHTT CaM bind 100.3 (no result: Pf apPOL block)
COc1ccc(OC)c(C=C2Oc3c(CN(C)C)c(O)cc(C)c3C2=O)c1	none
Cc1ccc2[nH]cc(CCN3CC(C(=O)NCCN4CCOCC4)CC3=O)c2c1 (stereo not drawn)	none
Cc1ccc2c(c1)NC(=O)C(C(=O)NCc1ccc(F)cc1)O2 (stereo not drawn)	none
Cc1ccc(/C=N\NC(=O)c2cnccn2)o1	none (no result: Pf apPOL block)
O=C1C=C(Nc2ccccc2)C(=O)N1c1ccccc1	none
Cc1ccc(-c2ccc(CN3C(CC(C)C)C(=O)N(Cc4cn(Cc5ccco5)nn4)CCS3(=O)=O)cc2)cc1 (stereo not drawn)	none
Cc1cccc(NC(=O)N2CCCC2c2cc(C(C)C)no2)c1C (stereo not drawn)	none
CC(C)CC1C(=O)N(Cc2cn(CCC3OCCCO3)nn2)CCS(=O)(=O)N1Cc1ccc(-c2ccncc2)cc1 (stereo not drawn)	none
CC(C)C(=O)N(C)CC(=O)N1N=C(c2cccn2C)CC1c1ccc(Cl)cc1 (stereo not drawn)	mHTT CaM bind 78
O=C(O)C1CCCC1S(=O)(=O)c1ccc([N+](=O)[O-])cc1 (stereo not drawn)	none
Cc1ccc2nc(C)c(NC(=O)C3c4ccccc4Oc4ccccc43)c(=O)n2c1	none
COc1ccc(Nc2nc(-c3cccnc3)nc3ccccc23)cc1	mHTT CaM bind 54
COc1cc(C(Nc2cccc(C)n2)c2ccc3ccc(C)nc3c2O)ccc1O (stereo not drawn)	mHTT CaM bind 97
CCCCn1c(=N)n(CC(O)COc2ccc(Cl)cc2)c2ccccc21 (stereo not drawn)	none
O=C(CN1CCN(c2ccc(F)cc2)CC1)Nc1cccnc1Cl	none
COc1cccc(Nc2nc(-c3ccc(OC)c(F)c3)cs2)c1	mHTT CaM bind 64
O=[N+]([O-])c1ccc(CSc2c(Cl)cncc2Cl)c(Cl)c1	none (no result: mHTT CaM bind)
COc1ccc(CNc2ccccc2)cc1C	none
CCN(CC)CCCNC(=O)Cc1cn(C)c2ccccc12	none
OCCN(Cc1ccccc1)CC(O)COc1ccc(Cl)cc1Cl (stereo not drawn)	mHTT CaM bind 51
CCn1c(-c2cc(NC(=O)C3CC3)n[nH]2)cc2c(OC)cccc21	mHTT CaM bind 50
CCOc1ccccc1C(=O)N1CCc2c(c(C(=O)NCc3cccc(C)c3)nn2C)C1	none
COc1ccc(C2CC(=O)NC(Nc3nc(C)c4ccc(C)cc4n3)=N2)cc1 (stereo not drawn)	mHTT CaM bind 68
CC(C)(C)C(=O)N1CCCC(c2ccnc(Nc3cccc(F)c3)n2)C1 (stereo not drawn)	mHTT CaM bind 77.9
